Laboratory results taken from paper PMC11006913.
Where a chain is given by its changes, count along the chain named.

Legend:
Test in all cases: PBM; 200 nM protein, PBS
Details in all cases: dsDNA, one strand shown
NKX2-5 [1] = target: NKX2-5 (Homo sapiens, UniProt P52952 125-210, R139K)
NKX2-4 [2] = target: T1, NKX2-4 (Homo sapiens, UniProt Q9H2Z4 175-261, P217L)
T1 sequence: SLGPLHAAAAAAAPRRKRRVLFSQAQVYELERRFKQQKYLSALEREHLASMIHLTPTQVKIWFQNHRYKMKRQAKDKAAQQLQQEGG

NKX2-4 [3] = target: T2, NKX2-4 (Homo sapiens, UniProt Q9H2Z4 175-261, T231S)
T2 sequence: T1 sequence with L43P, T57S

NKX2-4 [4] = target: T3, NKX2-4 (Homo sapiens, UniProt Q9H2Z4 175-261)
T3 sequence: T1 sequence with L43P

NKX2-6 [5] = target: T4, NKX2-6 (Homo sapiens, UniProt A6NCS4 118-204, R150C)
T4 sequence: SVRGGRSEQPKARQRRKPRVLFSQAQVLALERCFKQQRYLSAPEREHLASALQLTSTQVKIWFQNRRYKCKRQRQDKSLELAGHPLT

NKX2-6 [6] = target: T5, NKX2-6 (Homo sapiens, UniProt A6NCS4 118-204)
T5 sequence: T4 sequence with C33R

NKX2-4 [7] = target: T6, NKX2-4 (Homo sapiens, UniProt Q9H2Z4 175-261, R246Q)
T6 sequence: T1 sequence with L43P, R72Q

NKX2-6 [8] = target: T7, NKX2-6 (Homo sapiens, UniProt A6NCS4 118-204, F151L)
T7 sequence: T4 sequence with C33R, F34L

NKX2-5 [9] = target: NKX2-5 (Homo sapiens, UniProt P52952 125-210)
Sequence of NKX2-5 (Homo sapiens, UniProt P52952 125-210) (P52952 125-210): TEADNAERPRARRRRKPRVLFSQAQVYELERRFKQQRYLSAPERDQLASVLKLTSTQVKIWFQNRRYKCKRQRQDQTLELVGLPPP

VENTX [10] = target: T8, VENTX (Homo sapiens, UniProt O95231 78-163, R121Q)
T8 sequence: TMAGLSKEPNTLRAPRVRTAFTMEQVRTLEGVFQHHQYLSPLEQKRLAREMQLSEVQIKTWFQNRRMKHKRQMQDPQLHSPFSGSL

VENTX [11] = target: T9, VENTX (Homo sapiens, UniProt O95231 78-163)
T9 sequence: T8 sequence with Q44R

VENTX [12] = target: T10, VENTX (Homo sapiens, UniProt O95231 78-163, Y115F)
T10 sequence: T8 sequence with Y38F, Q44R

NKX3-2 [13] = target: NKX3-2 (Homo sapiens, UniProt P78367 192-278, P234S)
Sequence of NKX3-2 (Homo sapiens, UniProt P78367 192-278, P234S) (P78367 192-278 P234S): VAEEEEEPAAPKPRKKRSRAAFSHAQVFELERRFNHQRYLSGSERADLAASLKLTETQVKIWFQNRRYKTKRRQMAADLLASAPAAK

NKX3-2 [14] = target: NKX3-2 (Homo sapiens, UniProt P78367 192-278)
Sequence of NKX3-2 (Homo sapiens, UniProt P78367 192-278) (P78367 192-278): as the sequence (P78367 192-278 P234S) above, with S43P counted along it

Sequence of NKX2-5 (Homo sapiens, UniProt P52952 125-210, R139K) (P52952 125-210 R139K): as the sequence (P52952 125-210) above, with R15K counted along it

GTACTTCA
binding signal (NKX2-5 [1]): 12.5 upbm affinity estimate (log intensity, higher = more binding, comparable within an allelic series)
binding signal (NKX2-4 [2]): 12.7 upbm affinity estimate (log intensity, higher = more binding, comparable within an allelic series)
binding signal (NKX2-4 [3]): 13.1 upbm affinity estimate (log intensity, higher = more binding, comparable within an allelic series)
binding signal (NKX2-4 [4]): 12.6 upbm affinity estimate (log intensity, higher = more binding, comparable within an allelic series)
binding signal (NKX2-6 [5]): 11.7 upbm affinity estimate (log intensity, higher = more binding, comparable within an allelic series)
binding signal (NKX2-6 [6]): 13.4 upbm affinity estimate (log intensity, higher = more binding, comparable within an allelic series)
binding signal (NKX2-4 [7]): 13.2 upbm affinity estimate (log intensity, higher = more binding, comparable within an allelic series)
binding signal (NKX2-6 [8]): 10.8 upbm affinity estimate (log intensity, higher = more binding, comparable within an allelic series)
binding signal (NKX2-5 [9]): 12.4 upbm affinity estimate (log intensity, higher = more binding, comparable within an allelic series)

ACGGCCTG
binding signal (NKX2-5 [1]): 8.92 upbm affinity estimate (log intensity, higher = more binding, comparable within an allelic series)
binding signal (NKX2-4 [2]): 9.73 upbm affinity estimate (log intensity, higher = more binding, comparable within an allelic series)
binding signal (NKX2-4 [3]): 9.59 upbm affinity estimate (log intensity, higher = more binding, comparable within an allelic series)
binding signal (NKX2-4 [4]): 9.65 upbm affinity estimate (log intensity, higher = more binding, comparable within an allelic series)
binding signal (NKX2-4 [7]): 9.71 upbm affinity estimate (log intensity, higher = more binding, comparable within an allelic series)
binding signal (NKX2-5 [9]): 8.81 upbm affinity estimate (log intensity, higher = more binding, comparable within an allelic series)

GCGACGCC
binding signal (NKX2-5 [1]): 8.87 upbm affinity estimate (log intensity, higher = more binding, comparable within an allelic series)
binding signal (VENTX [10]): 8.02 upbm affinity estimate (log intensity, higher = more binding, comparable within an allelic series)
binding signal (VENTX [11]): 8.21 upbm affinity estimate (log intensity, higher = more binding, comparable within an allelic series)
binding signal (VENTX [12]): 8.16 upbm affinity estimate (log intensity, higher = more binding, comparable within an allelic series)
binding signal (NKX2-5 [9]): 8.83 upbm affinity estimate (log intensity, higher = more binding, comparable within an allelic series)

CAAGTACC
binding signal (NKX2-5 [1]): 12.5 upbm affinity estimate (log intensity, higher = more binding, comparable within an allelic series)
binding signal (NKX2-4 [2]): 12.4 upbm affinity estimate (log intensity, higher = more binding, comparable within an allelic series)
binding signal (NKX2-4 [3]): 12.8 upbm affinity estimate (log intensity, higher = more binding, comparable within an allelic series)
binding signal (NKX2-4 [4]): 12.4 upbm affinity estimate (log intensity, higher = more binding, comparable within an allelic series)
binding signal (NKX2-6 [5]): 11.6 upbm affinity estimate (log intensity, higher = more binding, comparable within an allelic series)
binding signal (NKX2-4 [7]): 12.9 upbm affinity estimate (log intensity, higher = more binding, comparable within an allelic series)
binding signal (NKX3-2 [13]): 12.5 upbm affinity estimate (log intensity, higher = more binding, comparable within an allelic series)
binding signal (NKX2-5 [9]): 12.3 upbm affinity estimate (log intensity, higher = more binding, comparable within an allelic series)
binding signal (NKX3-2 [14]): 12.6 upbm affinity estimate (log intensity, higher = more binding, comparable within an allelic series)

AGTCCCGG
binding signal (NKX2-5 [1]): 8.88 upbm affinity estimate (log intensity, higher = more binding, comparable within an allelic series)
binding signal (NKX2-6 [6]): 9.31 upbm affinity estimate (log intensity, higher = more binding, comparable within an allelic series)
binding signal (NKX2-6 [8]): 9.26 upbm affinity estimate (log intensity, higher = more binding, comparable within an allelic series)
binding signal (NKX2-5 [9]): 8.88 upbm affinity estimate (log intensity, higher = more binding, comparable within an allelic series)
